# Measured values from PubChem BioAssay (NCI).
# The panel holds about 83,000 compounds, 20% with a hit somewhere; the sample as a whole holds those more often.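 Step 1: grow cells in 96-well plates. Step 2: add test compound at a single concentration. Step 3: incubate 48 h. Step 4: record percent growth.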 Unmarked numbers belong to inactive results. The source made the active and inactive calls. How the source made its calls: active means growth percent below 10; inactive means the rest.
# Assays:
# Assay in all cases: NCI-60 one-dose screen, 48 h (100 = growth as untreated, 0 = no growth, -100 = all killed)
# Details in all cases: 10 µM unless noted
# [1] = tested on: HCT-15 colon
# [2] = tested on: HT29 colon
# [3] = tested on: SNB-75 CNS
# [4] = tested on: SNB-19 CNS
# [5] = tested on: U251 CNS
# [6] = tested on: PC-3 prostate
# [7] = tested on: SK-MEL-5 melanoma
# [8] = tested on: UACC-62 melanoma
# [9] = tested on: LOX IMVI melanoma
# [10] = tested on: SK-MEL-28 melanoma
# [11] = tested on: SK-MEL-2 melanoma
# [12] = tested on: EKVX NSCLC
# [13] = tested on: SN12C renal
# [14] = tested on: UO-31 renal
# [15] = tested on: TK-10 renal
# [16] = tested on: ACHN renal
# [17] = tested on: CAKI-1 renal
# [18] = tested on: A498 renal
# [19] = tested on: MOLT-4 leukemia
# [20] = tested on: CCRF-CEM leukemia
SMILES,growth [1],growth [2],growth [3],growth [4] [%],growth [5],growth [6],growth [7],growth [8],growth [9],growth [10],growth [11],growth [12] [%],growth [13],growth [14],growth [15] [%],growth [16],growth [17],growth [18],growth [19] [%],growth [20]
CCCCCCCCCCCCCCCCCCOc1cccc(CCOP(=O)(O)OCC[N+](C)(C)C)c1,87%,73.7%,83.1%,83.6,67.7%,2.55% (active),91.1%,85.2%,77.3%,94.2%,90.4%,97,91.1%,91.5%,36.5,95.8%,55.3%,99.2%,104,
COc1ccc(C(=O)N2CCN(C(=O)c3cc(OC)c(OC)c(OC)c3)CC2)cc1OCCCCOc1cc2c(cc1OC)C(=O)N1CCC[C@H]1C=N2,118%,45.8%,110%,99.4,101%,104%,71%,97.2%,106%,136%,31.9%,113,97.9%,32.7%,157,105%,81.4%,,108,86.4%
CCN1C(=O)N(CC)C2Nn3c(s/c(=C\c4cccc(F)c4)c3=O)=NC21 (stereo not drawn),56.6%,39.1%,6.29% (active),80.7,73.2%,52.9%,42.6%,67.7%,69.7%,75.6%,85.3%,79,79.6%,65.1%,109,66.7%,48.9%,46.1%,94.9,
O=C(/C=C/c1ccccc1)n1c(-c2ccc(Cl)cc2)nc2ccccc21,-24.8% (active),-40.6% (active),18.1%,41.1,-0.388% (active),6.09% (active),-70.6% (active),-84.7% (active),-82.9% (active),-65.4% (active),-36% (active),,-48.5% (active),-39% (active),18.6,-49.9% (active),-39.4% (active),-14.6% (active),,-23.9% (active)
COc1cc(/C=C2\C=C(c3ccc(F)cc3)N(Cc3ccccc3)C2=O)cc(OC)c1OC,53.6%,78.9%,70.8%,79,48.8%,32.7%,36.1%,71.6%,65.3%,94.2%,93.1%,,65.7%,45.9%,90.3,73.1%,63.3%,57.4%,,62%
OCc1c(-c2ccccc2)nc2sccn12,97.2%,109%,122%,85.5,95.6%,95.7%,80.2%,101%,104%,122%,108%,86.9,105%,94.8%,106,98.4%,96.6%,95.9%,117,17.9%
CCN1C(=S)N(CC)C2Nn3c(s/c(=C4\C(=O)N(C)c5ccccc54)c3=O)=NC21 (stereo not drawn),35.5%,14.9%,-1.67% (active),70.6,51.4%,38.6%,19.6%,48.4%,49.2%,59.6%,70.4%,54.6,51.3%,37.2%,96.9,52.5%,30.8%,-8.5% (active),61.8,
COc1cccc2nc(Nc3ccc(NC(=O)c4ccc5ncccc5c4)cc3)ccc12,51.5%,63.3%,80.8%,90.3,61.8%,52.3%,80.7%,97.4%,84.6%,73.8%,115%,87.5,97.8%,82.4%,108,92.8%,70.2%,,67.1,69.4%
C/C1=C\CCC2(C)OC2CC2CCC(C)(O)C(CC1)C2(C)C (stereo not drawn),89.4%,107%,108%,87.7,91%,85.2%,84.8%,88%,101%,119%,106%,81.1,101%,99.2%,97,92.5%,87.7%,106%,97.9,84.1%
CC(C)C(C(=O)CCN(C)C)c1ccc(Cl)cc1 (stereo not drawn),92.6%,106%,87.8%,95.1,83.7%,86.9%,102%,89.7%,98.5%,107%,98.4%,103,95.4%,93.3%,101,101%,102%,,76.5,90.6%
CCCCn1c(=O)c(C2CNC(=O)c3ccccc3N2)cc2ccccc21 (stereo not drawn),101%,103%,84%,91,98%,106%,102%,88.4%,97.3%,102%,106%,103,85.7%,93.1%,109,98.2%,85.8%,,46.4,110%
Clc1ccc(/C=C/c2nc(N3CCOCC3)c3nc(Cl)c(Cl)cc3n2)cc1,94.3%,105%,94.3%,101,103%,102%,90.2%,106%,99.8%,111%,110%,,94.1%,76.7%,107,51.5%,109%,106%,,106%
CCC(C)NCC(=O)O (stereo not drawn),88.5%,78.8%,90.9%,107,98.7%,102%,97.5%,108%,109%,104%,85.6%,,110%,98.4%,107,97.7%,97.7%,107%,,
C#CCN1C(=O)/C(=c2\sc3n(c2=O)NC2C(N=3)N(CC)C(=O)N2CC)c2ccccc21 (stereo not drawn),43.8%,26.2%,14.2%,89.1,94.4%,47.5%,53%,54.1%,60.3%,57.3%,91.3%,69.7,71%,47.9%,96.5,54.4%,30.1%,36.8%,68.5,
